High-throughput results: PubChem, several laboratories
Only some compounds are listed: those with a hit (about 5.1% of all), similar ones and a draw of the others.
CRFBP-R2 agonist – agonists of CRF-BP/CRF-R2 complex, primary screen, cell-based, HEK293, calcium dye fluorescence, uHTS | CRF-binding protein / CRF receptor 2 complex (human) | calcium dye fluorescence (FLIPR); percent of saturating CRF peptide response | activation, % at 13.2 µM | actives 0.46% (n = 350,000) | AID 588473, 2011;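 active means activation of at least 50%, plus an integration ratio under a set limit after plate pattern correction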
TMEM16A inh – TMEM16A chloride channel inhibitors, primary screen, cell-based, HTS | Anoctamin-1 (Mus musculus), Q8BHY3 | HEK293 TMEM16A/YFP iodide influx fluorescence, ionomycin | normalized B-score (activity score, 25-100; higher = stronger inhibition) at 10 µM | actives 1.2% (n = 310,000) | AID 588511, 2011;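 active means ratio plate-corrected score three or more library SD toward inhibition, starting fluorescence score within five deviations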;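 further: score derived from kinetic fluorescence span divided by baseline fluorescence per well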
Target sequence (Q8BHY3 whole entry, looked up): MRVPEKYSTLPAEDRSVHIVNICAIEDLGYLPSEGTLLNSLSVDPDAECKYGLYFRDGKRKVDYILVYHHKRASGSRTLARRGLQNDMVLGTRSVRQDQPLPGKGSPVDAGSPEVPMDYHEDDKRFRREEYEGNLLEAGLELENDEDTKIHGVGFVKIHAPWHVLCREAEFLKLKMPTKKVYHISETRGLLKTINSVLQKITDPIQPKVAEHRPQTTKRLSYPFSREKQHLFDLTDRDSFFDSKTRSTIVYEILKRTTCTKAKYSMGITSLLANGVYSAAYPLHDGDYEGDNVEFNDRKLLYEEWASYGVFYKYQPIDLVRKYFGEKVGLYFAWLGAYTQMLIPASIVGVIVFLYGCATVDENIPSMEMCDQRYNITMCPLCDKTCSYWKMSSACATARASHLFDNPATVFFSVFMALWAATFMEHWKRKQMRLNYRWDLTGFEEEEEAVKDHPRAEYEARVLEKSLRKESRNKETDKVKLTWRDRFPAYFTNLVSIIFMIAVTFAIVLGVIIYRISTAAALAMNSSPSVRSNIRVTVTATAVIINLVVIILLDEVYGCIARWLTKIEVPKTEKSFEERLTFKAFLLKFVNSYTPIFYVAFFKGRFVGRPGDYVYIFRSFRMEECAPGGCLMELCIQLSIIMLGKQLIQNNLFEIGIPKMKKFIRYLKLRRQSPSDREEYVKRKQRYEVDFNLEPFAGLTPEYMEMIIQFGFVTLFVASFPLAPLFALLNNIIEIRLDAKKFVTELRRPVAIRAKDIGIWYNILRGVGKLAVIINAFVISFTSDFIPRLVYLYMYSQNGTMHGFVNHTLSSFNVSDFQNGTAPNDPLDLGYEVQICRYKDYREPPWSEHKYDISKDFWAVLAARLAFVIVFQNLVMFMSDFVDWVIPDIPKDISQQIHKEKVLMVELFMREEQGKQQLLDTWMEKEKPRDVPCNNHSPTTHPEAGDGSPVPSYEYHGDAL
GRIN3A LBD mod – binders of NR3A ligand-binding domain, primary screen, biophysical, differential scanning fluorimetry, uHTS. Glutamate receptor ionotropic, NMDA 3A (GRIN3A) ligand-binding domain. NR3A LBD differential scanning fluorimetry, Tm shift; 0% = protein alone, 100% = glycine-bound protein. Tm shift relative to glycine control, % at 25 µM. actives 2.5% (n = 340,000);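 active means melting temperature shift of at least 10% of the positive control shift, at one fixed dose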
MPTP block – mitochondrial permeability transition pore inhibitors, primary screen, biochemical, isolated mouse mitochondria, absorbance; actives 1.4% (n = 360,000); AID 602449, 2012; inhibition, % at 10 µM; Ca2+ swelling absorbance, 30 min;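 active means inhibition of 50% or more, scaled per plate between neutral and stimulator controls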
CRFBP-R2 block – antagonists of CRF-BP/CRF-R2 complex, primary screen, cell-based, HEK293, calcium dye fluorescence, uHTS | AID 588475, 2011 | actives 0.59% (n = 350,000) | CRF-induced calcium fluorescence | inhibition, % at 11.8 µM;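 active means inhibition of the ligand-induced calcium signal above about 50% at the single tested concentration, limit read from the data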
ANO1 activ – TMEM16A chloride channel activators or potentiators, primary screen, cell-based, HTS | Anoctamin-1 (Mus musculus), Q8BHY3 | HEK293 TMEM16A/YFP-H148Q/I152L, iodide quench fluorescence; stronger effect = lower value | B-score at 10 µM | actives 0.3% (n = 340,000);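 active means fluorescence-ratio B-score plate-corrected deviation score at least 3 library SD below zero, with starting fluorescence score within 5 deviations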;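 further: channel opened by trigger with iodide after compound preincubation; score built on the fluorescence ratio of max minus min over baseline; more negative score means more quench and so TMEM16A activation or potentiation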
A number is an active result; – = inactive; · = no result given.

SMILES	CRFBP-R2 agonist	TMEM16A inh	GRIN3A LBD mod	MPTP block	CRFBP-R2 block	ANO1 activ
CCNC(=S)Nc1ccc(-c2nc3ccccc3[nH]2)cc1	–	–	27.7	–	–	–
COc1ccc(CCNc2oc(COc3ccccc3)nc2C#N)cc1	–	–	–	–	–	–
N#CCSc1nc2sccc2c(=O)n1-c1ccccc1	–	–	–	–	74	–
O=C(COC(=O)C1(c2ccccc2)CC1)NNC(=O)c1ccccc1	–	–	–	–	–	–
CC(C)Cn1cc(C(=O)N2CCOCC2)c2c3ccccc3n(C)c2c1=O	–	–	–	–	–	–
CC(CN1CC(=O)NC(=O)C1)N1CC(=O)NC(=O)C1 (stereo not drawn)	–	·	·	–	–	·
COP(=O)(OC)c1nc(-c2ccc([N+](=O)[O-])cc2)oc1N1CCCCC1	54	–	–	–	–	–
Cc1cc(-c2nc3cc(F)ccc3s2)ccc1N	–	·	13.0	–	–	–
Cc1cccc(C)c1OCC(=O)Nc1oc(-c2ccccc2)c(-c2ccccc2)c1C#N	–	–	–	–	107	–
COc1cccc(NC(=O)C2(C)CCN2Cc2ccc3ccccc3c2)c1 (stereo not drawn)	·	·	·	–	·	·
Clc1cccc(Cc2c(-c3ccccc3)nc3ccc(Cl)cn23)c1	·	·	·	–	·	·
Cn1c(SCC(=O)NC2(C#N)CCCCC2)nnc1-c1cccnc1	–	–	17.4	–	–	–
Cc1cccc(CNC(=O)CC2C(=O)NCCN2C2CCCC2)c1 (stereo not drawn)	–	–	–	–	–	–
NNC(=O)c1nnsc1-c1csnn1	–	·	–	–	–	–
Cc1cccc(CSc2nc(N)c(C#N)c(-c3cccs3)c2C#N)c1	–	–	13	–	–	–
O=C(Nc1nnc(COc2ccccc2F)s1)Nc1ccccc1F	–	–	–	–	–	–
Cc1nc(Nc2ccc(S(N)(=O)=O)cc2)sc1-c1ccccc1	–	–	16	–	–	–
O=C(NCc1ccncc1)c1ccc(Cl)c(S(=O)(=O)N2CCOCC2)c1	–	–	321.5	–	–	–
COc1ccc(OC)c(NC(=O)c2cc(-c3cc(C)c(C)cc3O)n[nH]2)c1	–	–	41	–	–	–
Cc1cn(CC(=O)N(C)Cc2ccco2)c(=O)[nH]c1=O	–	·	–	–	–	·
CCOC(=O)/C(C#N)=C/c1c(Oc2cc(C)cc(C)c2)nc2ccccn2c1=O	–	–	14.8	–	–	–
CN1C[C@@H]2[C@@H]3C(=O)N(C)C(=O)[C@@H]3[C@](C)(C1=O)N2C(=O)c1ccc(F)cc1	–	·	10	–	–	–
O=[N+]([O-])c1ccc(-c2nn(-c3ccccc3)cc2/C=N/n2c(-c3ccncc3)n[nH]c2=S)cc1	–	25	–	–	–	–
Cc1ccc(NC(=O)COC(=O)CCc2c(C)nc3nc(N)nn3c2C)cc1C	–	·	–	–	–	-23
COc1ccc(NC(=O)c2cn(-c3ccccc3)nc2-c2cc3ccccc3o2)cc1	–	–	11	–	–	–
SMILES	CRFBP-R2 agonist	TMEM16A inh	GRIN3A LBD mod	MPTP block	CRFBP-R2 block	ANO1 activ
Cc1ccccc1Oc1cc(-n2ncc(Cl)c(Cl)c2=O)ncn1	–	–	–	–	64.9	–
CC1CC(C(=O)Nc2ccccc2)C(=O)O1 (stereo not drawn)	–	–	–	–	–	–
COc1cc(/C=C(\C#N)c2nc3ccccc3n2C)cc(OC)c1O	52	–	–	–	–	–
COc1ccc(C2=Nn3c(nnc3-c3ccccc3OC)SC2)cc1OC1CCOC1 (stereo not drawn)	–	·	–	–	–	–
Cc1csc(NC(=O)COc2ccc3c(c2)CCC3)n1	–	·	–	–	–	–
Nc1ccc2nc(-c3ccc(N)c(Cl)c3)[nH]c2c1	–	–	15.8	–	–	–
C/C(=N/NS(=O)(=O)c1ccc(C)cc1C)c1c[nH]c2ccccc12	–	–	11	–	–	–
CCOc1nc(C)ccc1-c1noc(-c2ccco2)n1	–	–	–	–	–	–
O=C(CCCC(=O)N(c1ccc(F)cc1)C(C(=O)NC1CCCC1)c1ccc(O)cc1)Nc1ccccn1 (stereo not drawn)	–	–	–	–	–	–
COc1cc(C(=O)N/N=C(\C)c2ccc(NC(=O)Cc3ccccc3)cc2)ccc1O	–	–	–	–	–	–
CCc1nc2ccc(C(=O)N(C)CCCN(C)C)cn2c1N(CC)CCOC	·	·	·	–	·	·
CCc1ccc(CNC(=O)CCC(=O)n2ncc3cc(C)ccc32)cc1	–	–	–	–	–	-8.8
CN(CC(=O)Nc1ccc(F)c(F)c1F)C(=O)c1cc(-c2ccncc2)nc2ccccc12	–	–	–	–	–	–
Nc1ncnc2c1ncn2[C@@H]1O[C@H](CN2CCCS2(=O)=O)[C@@H](O)[C@H]1O	–	·	–	–	–	–
COc1cc(C(=S)N2CCOCC2)cc(OC)c1O	–	–	–	–	–	–
COc1ccc(Cl)cc1Nc1nc(N)c2ccccc2n1	–	–	16.2	–	–	–
CN(CCC1CCOCC1)C(=O)CC1C(=O)NCCN1Cc1c(F)cccc1Cl (stereo not drawn)	–	–	–	–	–	–
CCN(Cc1cc2ccccc2[nH]c1=O)C(=O)C(C)C	–	–	–	–	–	-4.82
COc1ccc(C2=CC(=O)C[C@H](c3ccc(F)cc3)C2)cc1OC	–	·	–	–	–	–
COc1ccc(OCC(=O)Nc2c3c(nn2-c2ccc(OC)cc2)CS(=O)(=O)C3)cc1	–	–	–	–	–	–
O=C(CNC(=O)c1ccc(Cl)cc1)NCc1ccccn1	–	·	–	–	–	–
CCOc1ccc(N2C(=O)C(CC(=O)Nc3ccc(F)cc3)N(Cc3ccccn3)C2=S)cc1 (stereo not drawn)	–	–	–	–	–	–
CC(=O)Nc1cccc(OCC(=O)NS(=O)(=O)c2ccc(C)cc2)c1	–	–	–	–	–	–
O=C(CSc1ccc(Cl)cc1)N1CCC(c2nc3ccccc3s2)CC1	–	100	–	–	–	–
CCNC(=S)N/N=C1\C(=O)c2cccc3cccc1c23	–	–	–	–	–	–
NS(=O)(=O)c1ccc(-c2ccc(/C=N/NC(=O)c3ccccc3O)o2)cc1	–	–	13.3	–	–	–
Cc1ccc(S(=O)(=O)N2CCN(C(=O)c3sccc3-c3ccccc3)CC2)cc1	–	–	–	–	–	–
